Measured values from PubChem BioAssay (EPA / NIEHS).
A structure can be active in one record and inactive in another. Active and inactive are the calls of the source. The calls were made as follows: active = hit-call score of the fitted dose curve at least 0.9, where 1 is the maximum; inactive = score below 0.9.

assay: APR_HepG2_MitoticArrest_24hr: Apredica 24-hour HepG2 Assay for Mitotic Arrest (AID 2282910); conditions: high-content imaging, actives raise or lower the signal
Experimental: APR_HepG2_24hr is a cell-based, multiplexed-readout assay that uses HepG2, a human liver cell line, with measurements taken at 24 hours after chemical dosing in a 384-well plate.APR_HepG2_MitoticArrest_24hr is one of 10 assay component(s) measured or calculated from the APR_HepG2_24hr assay. It is designed to make measurements of cell phenotype, a form of morphology reporter, as detected with fluorescence intensity signals by HCS Fluorescent Imaging technology.Data from the assay component APR_HepG2_MitoticArrest_24hr was analyzed into 1 assay endpoint. This assay endpoint, APR_HepG2_MitoticArrest_24hr, was analyzed with bidirectional fitting relative to DMSO as the negative control and baseline of activity. Using a type of morphology reporter, measures of protein for gain or loss-of-signal activity can be used to understand the signaling at the pathway-level as they relate to the gene . Furthermore, this assay endpoint can be referred to as a primary readout, because this assay has produced multiple assay endpoints where this one serves a signaling function. To generalize the intended target to other relatable targets, this assay endpoint is annotated to the cell cycle intended target family, where the subfamily is arrest.
Cells were treated with dimethyl sulfoxide (DMSO) as a solvent control at a final concentration of 0.5% v/v or with compounds in DMSO with a resulting final DMSO concentration of 0.5% v/v. Compound treatment was done at concentrations of 0.39, 0.78, 1.56, 3.12, 6.24, 12.5, 25, 50, 100, and 200 uM in duplicate on each plate. Cells were treated with compounds for 1, 24, or 72 hr. Carbonyl […] m-chloro-phenylhydrazone (CCCP) and taxol were used as positive controls for mitochondrial function and cytoskeletal stability, respectively; DMSO served as the negative control for this experiment. Cells were fixed by the direct addition of 50 uL formaldehyde in Hank's Balanced Salt Solution (HBSS) to a final concentration of 3.7%. After incubation in the fixation medium for 30 min at room temperature (293-298 K), cells were rinsed twice with HBSS and treated with cell permeabilization buffer (16 uL of 0.5% Triton X-100) for 10 min at room temperature (293-298 K) before labeling. For mitochondrial membrane potential and mitochondrial measurements, pre-fixed cells were incubated with 50 uL of MitoTracker Red CMXRos (Invitrogen) at a concentration of 250 nM for 30 min before fixation. In the remaining cases, post-fixed cells were labeled by incubation with a multiplexed mixture of primary antibodies in HBSS for 60 min at room temperature (293-298 K) to detect immunoreactivity of c-Jun (1:500), phospho-histone H3 (1:100), phospho-histone H2A.x (1:200), p53 (1:400), alpha-tubulin (1:200) and Hoechst 33342 (2 ug/mL). Cells were labeled for multiplexed imaging on two separate plates: a) Hoechst 33342, MitoTracker Red, phospho-histone H3, and alpha-tubulin, and b) Hoechst 33342, phospho-histone H2A.x, and c-Jun. A final rinse with HBSS (50 uL) was performed before analysis. The primary and secondary antibodies for the proteins were phospho-histone H3 (rabbit anti-phospho-histone H3 and FITC-donkey anti-rabbit IgG), phospho-histone H2A.x (mouse anti-phospho-histone H2A.x and FITC-donkey anti-mouse IgG), c-Jun (rabbit anti-phospho-c-Jun and Cy3-donkey anti-rabbit IgG), p53 (sheep anti-p53 and Cy5-donkey anti-sheep IgG), alpha-tubulin (mouse anti-alpha-tubulin and Cy5-donkey anti-mouse IgG). These antibodies are available as the CellCiphr HepG2 assay kit (Millipore).Digital images of each well were captured using a Cellomics ArrayScan VTI (Thermo Scientific Cellomics) (0.8 NA objective, 0.63x optical coupler, and XF-93 filter set) at 20x magnification. The images were acquired using the autofocus feature of the ArrayScan instrument, which entails the following steps. First, the camera focuses on channel 1 (Hoechst 33342), where nuclei are identified. Second, a Z offset of 1 um is used for capturing mitochondria (MitoTracker Red). […]

| SMILES | AC50 | outcome |
| --- | --- | --- |
| CC(C)(C)CC(C)(C)c1ccc(O)cc1 | 49.6 µM (active) |  |
| COc1cc(-c2ccc(N)c(OC)c2)ccc1N | 28.8 µM (active) | inactive |
| ClCC(Cl)CCl |  | inactive |
| NC(=O)O | 5.54 µM (active) |  |
| Cc1ccccc1N |  | inactive |
| O=C(O)C(Cl)(Cl)Cl |  | inactive |
| O=C(O)C(F)(F)C(F)(F)C(F)(F)C(F)(F)C(F)(F)C(F)(F)C(F)(F)C(F)(F)C(F)(F)C(F)(F)F | 60.9 µM (active) |  |
| O=c1[nH]c(=O)[nH]c(=O)[nH]1 |  | inactive |
| C[C@]12CCC(=O)C[C@@H]1CC[C@@H]1[C@@H]2CC[C@]2(C)[C@@H](O)CC[C@@H]12 |  | inactive |
| Cn1sc(Cl)cc1=O | 110 µM (active) |  |
| ClC1(Cl)C2(Cl)C3(Cl)C4(Cl)C(Cl)(Cl)C5(Cl)C3(Cl)C1(Cl)C5(Cl)C24Cl (centres undefined) |  | inactive |
| O=C1C2(Cl)C3(Cl)C4(Cl)C(Cl)(Cl)C5(Cl)C3(Cl)C1(Cl)C5(Cl)C24Cl (centres undefined) |  | inactive |
| C[C@@H]1C[C@@H]([C@H](O)CC2CC(=O)NC(=O)C2)C(=O)[C@@H](C)C1 |  | inactive |
| CC(C)(OO)c1ccccc1 | 71.4 µM (active) |  |
| CC(C)(C)c1cc(O)ccc1O |  | inactive |
| CCC(C)(C)c1ccc(O)c(C(C)(C)CC)c1 | 32.3 µM (active) |  |
| C=CC(=O)OCCCCCC(C)C |  | inactive |
| O=C(Nc1ccc2[nH]ccc2c1)c1cc2cc(F)ccc2n1Cc1cccc(F)c1 | 30.9 µM (active) |  |
| CC12CC1(C)C(=O)N(c1cc(Cl)cc(Cl)c1)C2=O (centres undefined) |  | inactive |
| O=C(O)C(F)(F)C(F)(F)C(F)(F)C(F)(F)C(F)(F)C(F)(F)F |  | inactive |
| CC(=O)[O][Hg][c]1ccccc1 | 3.06 µM (active) |  |
| C=C(C)C(=O)[O][Sn]([CH2]CCC)([CH2]CCC)[CH2]CCC | 0.248 µM (active) |  |
| CN(C)N=O |  | inactive |
| CC(C)(c1ccccc1)c1ccc(O)c(C(C)(C)c2ccccc2)c1 |  | inactive |
| CCC(=O)C(CC(C)N(C)C)(c1ccccc1)c1ccccc1 (centres undefined) |  | inactive |
| CCN1CCC2(CC1)COc1cc3c(cc12)N(C(=O)c1ccc(-c2ccc(-c4nnc(C)o4)cc2C)cc1)CC3 | 13.2 µM (active) |  |
| CCCCCCCCc1ccc(O)cc1 | 77.2 µM (active) |  |
| Oc1cccc2cccnc12 |  | inactive |
